Screening results as filed in PubChem BioAssay.
Pf growth 96h = P. falciparum growth inhibition at 96 hour, primary screen for plastid delayed-death inhibitors | P. falciparum luciferase reporter growth, 96 h | Potency, µM (highest dose often 28.7 µM), usual class: inhibitors | 320,000 tested, 6.9% active
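Luminescence readout: decreased luciferase signal marks inhibited growth of reporter-expressing P. falciparum in infected red cells (2% hematocrit, 0.05% parasitemia final), exposed to compound two generations (96 h, 37 C, 5% CO2).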
Cycloheximide cs = counter-screen hit for Shiga toxin inhibitors, cycloheximide; max response, %; cell reporter, cycloheximide protein synthesis inhibition counterscreen; 300,000 tested, 12% active; in the data active = max response mostly above about 13%, no sharp cut-off; inactive = mostly below about 14%; also: read at 38.3 µM for the half of the compounds with a filed dose
Shiga inhibitor = inhibitors of Shiga toxin in Vero cells. AID 2315. 290,000 tested, 9.2% active. Vero cells, Shiga toxin protein synthesis inhibition reporter. inhibition, % at 38.7 µM; in the data active = inhibition mostly above about 28%, no sharp cut-off; inactive = mostly below about 43%
NS1 inh = inhibitors of influenza NS1 protein function | 270,000 tested, 0.4% active | Potency, µM (doses to about 46.1 µM); calls by dose curve; also: actives are rising curves; nearly all actives have a fitted effect of over 50% in size
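A cell-based growth assay was used: compounds that relieve NS1-induced slow growth of budding yeast raise OD600. Assay medium was yeast nitrogen base with ammonium sulphate and -URA supplement, pH 6.0, with 2% galactose.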
Pf growth 48h = inhibits P. falciparum growth in the first generation, 48 h; Potency, µM (doses to about 28.7 µM), most hits filed as inhibitors; P. falciparum luciferase growth in erythrocytes, 48 h; 310,000 tested, 5.9% active
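First compound was added to culture medium, then infected red cells at 0.1% parasitemia and 2% hematocrit (final). After incubation at 37 C under 5% CO2, luciferase detection reagent was dispensed and light output recorded.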
Numbers stand for hits; – = inactive; ? = inconclusive; · = no result shown; [ ] = dose if it differs, or a comment. Shown are actives, neighbours in structure and some others; about 21% of the full set was active somewhere. Unless noted, calls follow the shape of the dose curve; as a rule, active = well fitted inhibition curve with a large enough effect; inconclusive = small, poorly fitted or top-dose-only effect, or another doubt; inactive = no such curve, though single readings can be large or run the other way.

SMILES	Pf growth 96h	Cycloheximide cs	Shiga inhibitor	NS1 inh	Pf growth 48h
Oc1c(Br)cc(Br)cc1CN1CCN(Cc2ccccc2)CC1	·	–	–	–	1.85µM
OC(COc1ccc2c(c1)CCC2)CN1CCN(c2ccccc2F)CC1 (stereo unspecified)	·	–	–	?	?
COc1ccc(/C(N)=N/OC(=O)c2cc(-c3ccccc3)nc3ccccc23)cc1	–	–	–	–	–
Cn1c(N)c(C(=O)Nc2ccc3ccccc3c2)sc1=S	–	43.1	57.0	–	–
O=C(NCC1CCCN(Cc2ccccc2F)C1)c1cccc(C(F)(F)F)c1 (stereo unspecified)	11.7µM	–	–	–	–
CC(=O)NC(Cc1ccc(N(CCCl)CCCl)cc1)C(=O)NC(CC(C)C)C(=O)O (stereo unspecified)	10µM	–	–	–	–
CC(=O)c1ccc(N2CCN(C(=O)[C@H](C)NC(=O)c3ccccc3Cl)CC2)cc1	?	–	–	–	–
Cc1ccc(CN2CCCC(C(=O)c3cccc(C(F)(F)F)c3)C2)o1 (stereo unspecified)	–	–	–	–	–
Cc1nnc(SCc2cccc(Oc3ccccc3)c2)n1N	–	21	–	–	–
COc1ccccc1NC(=O)C1CCCN(S(=O)(=O)c2ccc(-n3cnnn3)cc2)C1 (stereo unspecified)	–	–	–	–	?
Cc1cccc(C(=O)N2CCCC(N3CCN(c4cccc(Cl)c4)CC3)C2)n1 (stereo unspecified)	–	21.0	–	–	–
CCNC(=S)NNC(=O)CCc1nc2cc(Cl)ccc2n(Cc2ccccc2)c1=O	5.9µM	–	–	–	?
COc1cc(OC)cc(C(=O)NNC(=O)c2cc3c(s2)CCCC3)c1	–	–	–	–	–
C=C1c2ccccc2O[C@H](C(=O)OCC)[C@@H]1C1CCCCC1 (tested in a mixture with another compound)	·	–	–	·	·
O=C(COc1ccc(Cl)cc1)Nc1cc(NC(=O)COc2ccc(Cl)cc2)cc(C(=O)O)c1	?	–	–	–	–
OCCN(CCO)c1nc(N2CCCCC2)c2nc(N(CCO)CCO)nc(N3CCCCC3)c2n1	3.29µM	–	–	–	2.08µM
CC(C)n1cc(C(=O)N2CCCC(N3CCN(c4ccc(F)cc4)CC3)C2)cn1 (stereo unspecified)	?	–	–	–	–
O=c1c2ccccc2ncn1-c1ccccc1C(F)(F)F	–	–	–	–	–
Cc1[nH]c(=O)[nH]c(=O)c1NS(=O)(=O)c1ccccc1	–	–	–	–	–
O=C(O)c1ccc(Nc2nc3ccccc3nc2NS(=O)(=O)c2cccs2)cc1	–	–	–	–	–
CC(C)C(=O)Nc1nc2ccc(S(C)(=O)=O)cc2s1	–	–	–	–	–
CC(NCC(O)c1ccc([N+](=O)[O-])cc1)C12CC3CC(CC(C3)C1)C2 (stereo unspecified)	?	–	–	–	?
Cc1cc2c(nn1)CCc1nonc1-2	·	–	–	–	–
CCn1nc(C(=O)Nc2nc(-c3ccccn3)cs2)c2ccccc2c1=O	2.6µM	·	·	·	2.3µM
CCNc1nc2cccnc2s1	–	26	–	–	–
SMILES	Pf growth 96h	Cycloheximide cs	Shiga inhibitor	NS1 inh	Pf growth 48h
CCN(Cc1cc2ccccc2[nH]c1=O)C(=O)C(C)C	0.928µM	–	–	–	–
O=[N+]([O-])c1ccc(O)c(NC(=S)Nc2ccccc2)c1	·	37	–	–	–
COc1ccc(C2=C(CN(C)C)C(c3ccccc3)c3ccccc3O2)cc1 (stereo unspecified)	2.62µM	–	–	–	4.65µM
COc1ccc(/C=C\c2nc(=O)c3ccccc3o2)cc1	–	60	135	·	?
N#C/C(=C\c1ccc(Sc2ccc(Cl)cc2)o1)c1nc2ccccc2[nH]1	–	–	–	–	0.185µM
Cc1cccc(C)c1N(CC(=O)N1CCCC1)S(C)(=O)=O	?	–	–	–	–
O=C(/C=C/c1ccc(Br)o1)Nc1nccs1	–	39	95	·	–
O=C(CN1C(=O)c2cccnc2Oc2ccc(Cl)cc21)NC1CCCCC1	–	–	–	–	?
Cc1cc2cc(CNC(=O)C(C)Oc3ccccc3)ccc2n1C (stereo unspecified)	–	–	–	?	–
Cc1cccc(C(=O)Nc2sc(-c3ccccc3)cc2C(=O)O)c1	–	46	127	–	–
COc1ccc(C2C(=O)c3ccccc3C2=O)cc1	?	–	–	–	?
Cc1nc2scc(-c3ccc(Cl)cc3)c2c(=O)n1N	–	–	–	–	?
CN(C)CCCN(C(=O)c1ccc2c(c1)OCCO2)c1nc2cc3c(cc2s1)OCO3	?	–	–	–	–
Cc1ccccc1N1CCN(C2CCCN(C(=O)c3csc(C(C)C)n3)C2)CC1 (stereo unspecified)	?	–	–	–	–
COc1ccc(NC(=O)Cn2cnc3c(cnn3C(C)(C)C)c2=O)cc1OC	?	–	–	·	–
COc1ccccc1NC(=O)COC(=O)C1CC1	–	–	–	–	–
CC(C)c1nc(C(=O)N2CCCC(N3CCN(c4cccc(Cl)c4)CC3)C2)cs1 (stereo unspecified)	3.7µM	–	–	–	?
Cc1cc(C(=O)NCCc2ccccc2)c2cc(F)ccc2n1	–	–	–	–	–
CCOc1ccc(OCC)c(NC(=O)C2COc3ccccc3O2)c1 (stereo unspecified)	–	–	–	–	?
COc1ccc(OCC(=O)N2CCN(C(=O)c3cccc4ccccc34)CC2)cc1	·	–	–	–[9.22 µM]	–
Cc1cc(C)nc(NC(=O)C2c3ccccc3Oc3ccccc32)n1	?	–	–	–	–
CC(C)[C@H](NC(=O)OC(C)(C)C)c1nnc(SCC(=O)Nc2ccc(Br)cc2)o1	–	–	–	–	–
CC(C)CC(NC(=O)COc1ccccc1)C(=O)O (stereo unspecified)	12µM	–	–	–	–
CN(C)C(CNC(=O)CCc1nc2cc(Cl)ccc2n(Cc2ccccc2)c1=O)c1ccccc1 (stereo unspecified)	10µM	·	·	·	9.3µM
Nc1cc(-c2ccc(Cl)cc2)nn1S(=O)(=O)c1ccccc1	–	–	–	–	·
SMILES	Pf growth 96h	Cycloheximide cs	Shiga inhibitor	NS1 inh	Pf growth 48h
CC(C)=CCC/C(C)=C/CC/C(C)=C/CC/C=C(\C)CC/C=C(\C)CCC=C(C)C	–	·	·	·	–
Cc1ccc2c(c1)N(CC(=O)N1CCc3ccccc3C1)C(=O)CO2	?	–	–	–	–
CCn1c(=O)c2c(nc(SCC(=O)N3CCCC(C)C3)n2C)n(C)c1=O (stereo unspecified)	–	–	–	–	–
C/C(=N\Nc1ccc([N+](=O)[O-])cc1)c1ccc2c(c1)OCO2	–	30.0	80.5	·	–
CC(=O)c1ccc(OCC(=O)NC2CCCCCC2)cc1	–	·	·	·	–
c1ccc(Nc2nc(CSc3ncn[nH]3)cs2)cc1	–	43.5	68.1	·	–
COC(=O)C1=C(c2ccc(OC(F)(F)F)cc2)C[C@@H]2CC[C@H]1N2C(=O)NCc1cccc2ccccc12	1.85µM	·	·	·	1.65µM
COc1ccc2oc(-c3ccc(NC(=O)c4ccc(N5CCOCC5)c([N+](=O)[O-])c4)cc3)nc2c1	?	–	–	–	2.3µM
N#Cc1ccc(OCC(=O)Nc2ccccc2NS(=O)(=O)c2cccs2)cc1	–	–	–	–	–
Cc1ccc(S(=O)(=O)N(C)Cc2cc3ccccc3[nH]c2=O)cc1	9.28µM	–	–	–	?
COCCCOc1ccnc(CS(=O)c2nc3ccccc3[nH]2)c1C (stereo unspecified)	–	44	48	–	–
